# PubChem BioAssay (NCI)
# The panel holds about 79,000 compounds, 15% with a hit somewhere; the sample as a whole holds those more often. Unmarked numbers belong to inactive results. Calls of active or inactive are those of the source. No stated cut-off is given here; in the data, active means growth inhibition above about 70%; inactive means the rest.
# Tests used:
# [1] = NCI Yeast Anticancer Drug Screen. Data for the rad52 strain (AID 147);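 further: 0% = growth of vehicle-treated control cultures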; conditions: S. cerevisiae rad52 mutant growth inhibition, active compounds read high
# Procedure, shortened: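 Screen used a yeast mutant impaired in DNA repair. After compound exposure, growth was measured. Values reflect inhibition compared with vehicle-treated cells.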
# [2] = NCI Yeast Anticancer Drug Screen. Data for the wt1 strain (AID 149);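 further: 0% = growth of vehicle-treated wt1 cultures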; conditions: S. cerevisiae wt1 strain (SPY 50644) growth inhibition, active compounds read high
# Procedure, shortened: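 Measured: growth of wt1 yeast under compound versus vehicle treatment, reported as inhibition.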
# [3] = NCI Yeast Anticancer Drug Screen. Data for the rad50EPP+ strain (AID 151);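 further: 0% = growth of vehicle-treated control cultures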; conditions: S. cerevisiae rad50 mutant strain, active compounds read high
# Procedure, shortened: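 Exposing the rad50EPP+ strain to each compound, growth was compared with vehicle-only cultures to give inhibition.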
# [4] = NCI Yeast Anticancer Drug Screen. Data for the mgt1 strain (AID 153); conditions: S. cerevisiae mgt1 mutant growth inhibition, active compounds read high
# Procedure, shortened: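 Genetically defined yeast (mgt1) treated with compound; inhibition of growth expressed against vehicle-treated controls.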
# [5] = NCI Yeast Anticancer Drug Screen. Data for the rad50 strain (AID 155);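 further: 0% = growth of vehicle-only cultures of the same strain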; conditions: S. cerevisiae rad50 strain growth inhibition, active compounds read high
# Procedure, shortened: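 Growth of the mutant yeast was measured after compound exposure and referenced to vehicle-treated cultures.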
# [6] = NCI Yeast Anticancer Drug Screen. Data for the mec2-1 strain (AID 157); conditions: S. cerevisiae mec2-1 strain, active compounds read high
# Procedure, shortened: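 Readout is yeast growth inhibition, normalised to vehicle-treated controls, in the mec2-1 strain exposed to compound.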
# [7] = NCI Yeast Anticancer Drug Screen. Data for the rad14 strain (AID 159);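 further: 0% = growth of vehicle-treated control cultures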; conditions: S. cerevisiae rad14 strain growth inhibition, active compounds read high
# Procedure, shortened: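 Here, inhibition of yeast growth was measured after compound exposure, using a strain with a genetic defect in DNA damage repair and vehicle-treated cultures as the reference.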
# [8] = NCI Yeast Anticancer Drug Screen. Data for the sgs1 mgt1 strain (AID 161);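 further: 0% = growth of cultures given vehicle only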; conditions: S. cerevisiae sgs1 mgt1 strain, active compounds read high
# Procedure, shortened: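 Percent growth inhibition was derived by comparing compound-exposed mutant yeast with vehicle-exposed cultures. The strain carries alterations in DNA damage repair.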
# [9] = NCI Yeast Anticancer Drug Screen. Data for the CLN2oe strain (AID 163);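 further: 0% = growth of vehicle-only control cultures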; conditions: S. cerevisiae CLN2oe strain, active compounds read high
# Procedure, shortened: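 Values reflect how much compound exposure reduced yeast growth, referenced to vehicle-exposed cells. Assay organism is a strain with a defined genetic change affecting cell-cycle control.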
# [10] = NCI Yeast Anticancer Drug Screen. Data for the cln2 rad14 strain (AID 165);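 further: 0% = growth equal to vehicle treated cultures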; conditions: S. cerevisiae cln2 rad14 strain, active compounds read high
# Procedure, shortened: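 Relative to vehicle controls, growth inhibition of compound-treated cln2 rad14 yeast was recorded.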
# [11] = NCI Yeast Anticancer Drug Screen. Data for the bub3 strain (AID 167); conditions: S. cerevisiae bub3 mutant strain, active compounds read high
# Procedure, shortened: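 Whole-cell yeast assay. The mutant strain was incubated with compounds, and growth inhibition was determined by comparison with vehicle-treated cells.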
# [12] = NCI Yeast Anticancer Drug Screen. Data for the wt2 strain (AID 169);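 further: 0% = growth of vehicle-treated yeast cultures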; conditions: S. cerevisiae wt2 strain growth inhibition, active compounds read high
# Procedure, shortened: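 Values express reduction in yeast growth under compound treatment, referenced to vehicle-treated cells.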
# [13] = NCI Yeast Anticancer Drug Screen. Data for the mlh1 strain (AID 171);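 further: 0% = growth of vehicle-treated control cultures of the same strain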; conditions: S. cerevisiae mlh1 strain growth inhibition, active compounds read high
# Procedure, shortened: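 Steps: expose the defined-mutant yeast strain to compound; expose a parallel culture to vehicle; measure growth; express compound effect as inhibition relative to the vehicle culture.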
# [14] = NCI Yeast Anticancer Drug Screen. Data for the sgs1 strain (AID 173);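 further: 0% = growth of vehicle-only control cultures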; conditions: S. cerevisiae sgs1 mutant, active compounds read high
# Procedure, shortened: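 Treat defined-mutant yeast with compound; measure growth; calculate inhibition relative to vehicle-treated cells.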
# [15] = NCI Yeast Anticancer Drug Screen. Data for the mlh1 rad18 strain (AID 175); conditions: S. cerevisiae mlh1 rad18 strain growth inhibition, active compounds read high
# Procedure, shortened: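 Test agents were incubated with a yeast strain of defined genotype (DNA damage repair defect). Inhibition of growth was derived by comparison with vehicle-exposed cultures.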
# [16] = NCI Yeast Anticancer Drug Screen. Data for the rad18 strain (AID 177); conditions: S. cerevisiae rad18 mutant growth inhibition, active compounds read high
# Procedure, shortened: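 A genetically defined yeast mutant impaired in DNA damage repair was treated with test compounds, then its growth was measured against cultures receiving vehicle alone.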
# [17] = at 5.0 µM (retest, dose inferred, filed as 0.5)
# [18] = at 50.0 µM (retest, dose inferred, filed as 5.0)
structure (smiles),measurement,setting,value
CCC(=O)c1cccc2ccccc12,growth inhibition,[1]; at 1.2 µM,1%
same,growth inhibition,[1]; at 3.7 µM,2%
same,growth inhibition,[1]; at 11.0 µM,1%
same,growth inhibition,[1]; at 33.0 µM,2%
same,growth inhibition,[1]; at 100.0 µM,-1%
same,growth inhibition,[2]; at 1.2 µM,0%
same,growth inhibition,[2]; at 3.7 µM,1%
same,growth inhibition,[2]; at 11.0 µM,3%
same,growth inhibition,[2]; at 33.0 µM,0%
same,growth inhibition,[2]; at 100.0 µM,-4%
same,growth inhibition,[3]; at 1.2 µM,6%
same,growth inhibition,[3]; at 3.7 µM,11%
same,growth inhibition,[3]; at 11.0 µM,27%
same,growth inhibition,[3]; at 33.0 µM,48%
same,growth inhibition,[3]; at 100.0 µM,86% (active)
same,growth inhibition,[4]; at 1.2 µM,1%
same,growth inhibition,[4]; at 3.7 µM,-1%
same,growth inhibition,[4]; at 11.0 µM,0%
same,growth inhibition,[4]; at 33.0 µM,15%
same,growth inhibition,[4]; at 100.0 µM,3%
same,growth inhibition,[5]; at 1.2 µM,0%
same,growth inhibition,[5]; at 3.7 µM,-1%
same,growth inhibition,[5]; [17],-14%
same,growth inhibition,[5]; at 11.0 µM,1%
same,growth inhibition,[5]; at 33.0 µM,0%
same,growth inhibition,[5]; [18],2%
same,growth inhibition,[5]; at 50.0 µM,14.7%
same,growth inhibition,[5]; at 100.0 µM,-3%
same,growth inhibition,[6]; at 1.2 µM,-2%
same,growth inhibition,[6]; at 3.7 µM,0%
same,growth inhibition,[6]; [17],5%
same,growth inhibition,[6]; at 11.0 µM,-2%
same,growth inhibition,[6]; at 33.0 µM,-1%
same,growth inhibition,[6]; [18],4%
same,growth inhibition,[6]; at 50.0 µM,19.2%
same,growth inhibition,[6]; at 100.0 µM,-1%
same,growth inhibition,[7]; at 1.2 µM,-1%
same,growth inhibition,[7]; at 3.7 µM,-2%
same,growth inhibition,[7]; at 11.0 µM,-1%
same,growth inhibition,[7]; at 33.0 µM,-1%
same,growth inhibition,[7]; at 100.0 µM,4%
same,growth inhibition,[8]; [17],-4%
same,growth inhibition,[8]; [18],52%
same,growth inhibition,[8]; at 50.0 µM,20%
same,growth inhibition,[9]; at 1.2 µM,-7%
same,growth inhibition,[9]; at 3.7 µM,2%
same,growth inhibition,[9]; at 11.0 µM,-6%
same,growth inhibition,[9]; at 33.0 µM,-13%
same,growth inhibition,[9]; at 100.0 µM,-11%
same,growth inhibition,[10]; [17],12%
same,growth inhibition,[10]; [18],18%
same,growth inhibition,[10]; at 50.0 µM,46.5%
same,growth inhibition,[11]; at 1.2 µM,-6%
same,growth inhibition,[11]; at 3.7 µM,-6%
same,growth inhibition,[11]; [17],11%
same,growth inhibition,[11]; at 11.0 µM,-6%
same,growth inhibition,[11]; at 33.0 µM,-8%
same,growth inhibition,[11]; [18],23%
same,growth inhibition,[11]; at 50.0 µM,-4.8%
same,growth inhibition,[11]; at 100.0 µM,4%
same,growth inhibition,[12]; at 1.2 µM,1%
same,growth inhibition,[12]; at 3.7 µM,2%
same,growth inhibition,[12]; at 11.0 µM,3%
same,growth inhibition,[12]; at 33.0 µM,1%
same,growth inhibition,[12]; at 100.0 µM,1%
same,growth inhibition,[13]; at 1.2 µM,3%
same,growth inhibition,[13]; at 3.7 µM,2%
same,growth inhibition,[13]; at 11.0 µM,2%
same,growth inhibition,[13]; at 33.0 µM,1%
same,growth inhibition,[13]; at 100.0 µM,4%
same,growth inhibition,[14]; at 1.2 µM,1%
same,growth inhibition,[14]; at 3.7 µM,3%
same,growth inhibition,[14]; at 11.0 µM,4%
same,growth inhibition,[14]; at 33.0 µM,3%
same,growth inhibition,[14]; at 100.0 µM,14%
same,growth inhibition,[15]; [17],7%
same,growth inhibition,[15]; [18],28%
same,growth inhibition,[15]; at 50.0 µM,-14.7%
same,growth inhibition,[16]; at 1.2 µM,1%
same,growth inhibition,[16]; at 3.7 µM,-1%
same,growth inhibition,[16]; at 11.0 µM,-14%
same,growth inhibition,[16]; at 33.0 µM,0%
same,growth inhibition,[16]; at 100.0 µM,-2%
S=C(Nc1ccc(Cl)cc1)SC1CCCCC1,growth inhibition,[1]; at 1.2 µM,6%
same,growth inhibition,[1]; at 3.7 µM,24%
same,growth inhibition,[1]; at 11.0 µM,34%
same,growth inhibition,[1]; at 33.0 µM,96% (active)
same,growth inhibition,[1]; at 100.0 µM,98% (active)
same,growth inhibition,[2]; at 1.2 µM,7%
same,growth inhibition,[2]; at 3.7 µM,0%
same,growth inhibition,[2]; at 11.0 µM,47%
same,growth inhibition,[2]; at 33.0 µM,98% (active)
same,growth inhibition,[2]; at 100.0 µM,98% (active)
same,growth inhibition,[3]; at 1.2 µM,7%
same,growth inhibition,[3]; at 3.7 µM,22%
same,growth inhibition,[3]; at 11.0 µM,61%
same,growth inhibition,[3]; at 33.0 µM,98% (active)
same,growth inhibition,[3]; at 100.0 µM,98% (active)
same,growth inhibition,[4]; at 1.2 µM,16%
same,growth inhibition,[4]; at 3.7 µM,40%
same,growth inhibition,[4]; at 11.0 µM,33%
same,growth inhibition,[4]; at 33.0 µM,98% (active)
same,growth inhibition,[4]; at 100.0 µM,99% (active)
same,growth inhibition,[5]; at 1.2 µM,-4%
same,growth inhibition,[5]; at 3.7 µM,9%
same,growth inhibition,[5]; [17],12%
same,growth inhibition,[5]; at 11.0 µM,96% (active)
same,growth inhibition,[5]; at 33.0 µM,99% (active)
same,growth inhibition,[5]; [18],65%
same,growth inhibition,[5]; at 50.0 µM,83.2% (active)
same,growth inhibition,[5]; at 100.0 µM,99% (active)
same,growth inhibition,[6]; at 1.2 µM,-17%
same,growth inhibition,[6]; at 3.7 µM,7%
same,growth inhibition,[6]; [17],1%
same,growth inhibition,[6]; at 11.0 µM,93% (active)
same,growth inhibition,[6]; at 33.0 µM,99% (active)
same,growth inhibition,[6]; [18],40%
same,growth inhibition,[6]; at 50.0 µM,85.5% (active)
same,growth inhibition,[6]; at 100.0 µM,96% (active)
same,growth inhibition,[7]; at 1.2 µM,-24%
same,growth inhibition,[7]; at 3.7 µM,-20%
same,growth inhibition,[7]; at 11.0 µM,27%
same,growth inhibition,[7]; at 33.0 µM,97% (active)
same,growth inhibition,[7]; at 100.0 µM,97% (active)
same,growth inhibition,[8]; [17],18%
same,growth inhibition,[8]; [18],79% (active)
same,growth inhibition,[8]; at 50.0 µM,86.5% (active)
same,growth inhibition,[9]; at 1.2 µM,-2%
same,growth inhibition,[9]; at 3.7 µM,-7%
same,growth inhibition,[9]; at 11.0 µM,43%
same,growth inhibition,[9]; at 33.0 µM,96% (active)
same,growth inhibition,[9]; at 100.0 µM,99% (active)
same,growth inhibition,[10]; [17],-6%
same,growth inhibition,[10]; [18],31%
same,growth inhibition,[10]; at 50.0 µM,87.7% (active)
same,growth inhibition,[11]; at 1.2 µM,-18%
same,growth inhibition,[11]; at 3.7 µM,-36%
same,growth inhibition,[11]; [17],17%
same,growth inhibition,[11]; at 11.0 µM,25%
same,growth inhibition,[11]; at 33.0 µM,93% (active)
same,growth inhibition,[11]; [18],51%
same,growth inhibition,[11]; at 50.0 µM,83% (active)
same,growth inhibition,[11]; at 100.0 µM,98% (active)
same,growth inhibition,[12]; at 1.2 µM,-35%
same,growth inhibition,[12]; at 3.7 µM,-22%
same,growth inhibition,[12]; at 11.0 µM,78% (active)
same,growth inhibition,[12]; at 33.0 µM,99% (active)
same,growth inhibition,[12]; at 100.0 µM,98% (active)
same,growth inhibition,[13]; at 1.2 µM,4%
same,growth inhibition,[13]; at 3.7 µM,19%
same,growth inhibition,[13]; at 11.0 µM,50%
same,growth inhibition,[13]; at 33.0 µM,98% (active)
same,growth inhibition,[13]; at 100.0 µM,99% (active)
same,growth inhibition,[14]; at 1.2 µM,0%
same,growth inhibition,[14]; at 3.7 µM,2%
same,growth inhibition,[14]; at 11.0 µM,51%
same,growth inhibition,[14]; at 33.0 µM,98% (active)
same,growth inhibition,[14]; at 100.0 µM,98% (active)
same,growth inhibition,[15]; [17],-2%
same,growth inhibition,[15]; [18],91% (active)
same,growth inhibition,[15]; at 50.0 µM,91.8% (active)
same,growth inhibition,[16]; at 1.2 µM,-8%
same,growth inhibition,[16]; at 3.7 µM,-7%
same,growth inhibition,[16]; at 11.0 µM,48%
same,growth inhibition,[16]; at 33.0 µM,97% (active)
same,growth inhibition,[16]; at 100.0 µM,98% (active)
